Consider 9 compounds from PubChem BioAssay (EPA / NIEHS).

Calls of active or inactive are those of the source. The calls were made as follows: active = hit-call score of the fitted dose curve at least 0.9, where 1 is the maximum; inactive = score below 0.9.

Experiment [1] is described as follows: ATG_E_Box_CIS: Attagene CIS-FACTORIAL HepG2 Assay for human Enhancer Box (E-box) (AID 2282936). To be noted: HepG2 E-box cis-reporter transcription, actives raise or lower the signal. The method, boiled down: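 In this cell-based setup, HepG2 cells bearing transfected promoter-driven reporter units were exposed to chemicals for 24 h; reporter transcripts were amplified, 6-FAM-labelled, cut with HpaI and sized by capillary electrophoresis.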

The nature of experiment [2]: ATG_M_61_CIS: Attagene CIS-FACTORIAL HepG2 Assay for M61 Transcription Factor (Internal Marker) (AID 2282937). To be noted: HepG2 Attagene CIS-FACTORIAL M61 internal marker reporter; actives raise or lower the signal. A digest of the protocol: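 Transfect HepG2 with MRTUs; dose 24 h; isolate RNA; reverse-transcribe with DNase I treatment; PCR-amplify, FAM-label and cut with HpaI for 2 h at 37 C; resolve by CE. Bidirectional fitting against DMSO.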

Experiment [3] can be described thus: ATG_EGR_CIS: Attagene CIS-FACTORIAL HepG2 Assay for human Early Growth Response 1 (EGR1) (AID 2282938). To be noted: HepG2 Attagene CIS-FACTORIAL EGR reporter mRNA; actives raise or lower the signal. The method, boiled down: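 After a 24 h treatment of transiently transfected HepG2 cells, total RNA was reverse-transcribed and reporter sequences PCR-amplified, labelled and run on capillary electrophoresis. Reporters sit under cis-regulatory promoters sensing endogenous factors.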

Experiment [4] in a line: ATG_M_19_CIS: Attagene CIS-FACTORIAL HepG2 Assay for M19 Transcription Factor (Internal Marker) (AID 2282939). To be noted: HepG2 Attagene CIS-FACTORIAL M19 internal marker reporter; actives raise or lower the signal. The method, boiled down: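 Signals come from fluorescence of labelled reporter-specific PCR fragments resolved by capillary electrophoresis, following 24 h treatment of HepG2 cells transfected with cis-promoter reporter units; activity was fitted in both directions relative to DMSO.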

The nature of experiment [5]: ATG_Ets_CIS: Attagene CIS-FACTORIAL HepG2 Assay for human Erythroblast Transformation Specific (ETS) (AID 2282941). To be noted: HepG2 ETS cis-reporter transcription, actives raise or lower the signal. A digest of the protocol: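 RT-PCR/capillary electrophoresis fluorescence read-out of reporter mRNA; HepG2 transient multi-reporter transfection; 24 h compound exposure; gain or loss of signal fitted bidirectionally relative to DMSO.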

Experiment [6] has as its target Hepatocyte nuclear factor 3-beta (Homo sapiens) (UniProt Q9Y261). Description: ATG_FoxA2_CIS: Attagene CIS-FACTORIAL HepG2 Assay for human Forkhead box A2 (FOXA2) (AID 2282942). To be noted: HepG2 cis-reporter transcription factor activity, 24 h; actives raise or lower the signal. A digest of the protocol: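 24 h dosing of HepG2 bearing cis-reporter constructs; mRNA readout by RT-PCR/CE fluorescence; bidirectional fit, DMSO baseline.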

Experiment [7] can be described thus: ATG_FoxO_CIS: Attagene CIS-FACTORIAL HepG2 Assay for human Forkhead box O (FoxO) (AID 2282943). The settings on record: HepG2 Attagene cis-reporter, FoxO element, mRNA; actives raise or lower the signal. The method, boiled down: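 Read-out: fluorescence of 6-FAM-labelled reporter cDNA fragments resolved by capillary electrophoresis. Transiently transfected HepG2 cells were dosed for 24 h; activity fitted in both directions relative to DMSO controls.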

Experiment [8] can be described thus: ATG_GATA_CIS: Attagene CIS-FACTORIAL HepG2 Assay for human GATA Binding Protein (AID 2282944). The settings on record: HepG2 GATA cis-element reporter, Attagene multiplex mRNA; actives raise or lower the signal. A digest of the protocol:
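After transfecting HepG2 cells with multiple cis-regulated reporter units, chemicals are dosed for 24 h; isolated RNA undergoes RT-PCR and fluorescent labeling before capillary electrophoresis, with activity expressed against DMSO.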

Experiment [9] in a line: ATG_GLI_CIS: Attagene CIS-FACTORIAL HepG2 Assay for human Zinc Finger Protein GLI1 (AID 2282945). To be noted: HepG2, Attagene cis-factorial reporter mRNA, GLI element; actives raise or lower the signal. A digest of the protocol: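 Transiently transfected HepG2 cells report endogenous transcription factor activity via cis-element-driven reporter units. After 24 h compound exposure, reporter mRNA was measured by RT-PCR with capillary electrophoresis; bidirectional fitting against DMSO baseline.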

Experiment [10] is described as follows: ATG_ISRE_CIS: Attagene CIS-FACTORIAL HepG2 Assay for human Interferon Regulatory Factor 1 (IRF1) binding to an Interferon-Stimulated Response Element (ISRE) (AID 2282948). To be noted: HepG2 ISRE cis-reporter (Attagene), mRNA transcription readout; actives raise or lower the signal. The method, boiled down:
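Read-out: fluorescent RT-PCR products resolved by capillary electrophoresis, reporting endogenous transcription factor activity via ISRE-driven reporter mRNA in transfected HepG2 cells dosed for 24 h; gain or loss fitted relative to DMSO.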

Experiment [11] in a line: ATG_M_06_CIS: Attagene CIS-FACTORIAL HepG2 Assay for M06 Transcription Factor (Internal Marker) (AID 2282950). The settings on record: HepG2 Attagene CIS-FACTORIAL M06 internal marker reporter; actives raise or lower the signal. A digest of the protocol:
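HepG2 liver cells, 24 h exposure. Reporter transcripts from transfected cis-element constructs quantified by RT-PCR/capillary electrophoresis fluorescence. Bidirectional curve fit against DMSO.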

The target in experiment [12] is Hypoxia-inducible factor 1-alpha (Homo sapiens) (UniProt Q16665). Briefly: ATG_HIF1a_CIS: Attagene CIS-FACTORIAL HepG2 Assay for human Hypoxia Inducible Factor 1 (HIF1A) (AID 2282951). The settings on record: HepG2 Attagene cis-factorial HIF1a reporter transcription; actives raise or lower the signal. A digest of the protocol:
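After 24 h chemical exposure of reporter-transfected HepG2 cells, reporter cDNA was PCR-amplified, labelled by 6-FAM primer extension (2 min 95 C, 20 s 68 C, 10 min 72 C), HpaI-cut (2 h, 37 C) and analysed by CE.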

For experiment [13], the target named is Hepatocyte nuclear factor 6 (Homo sapiens) (UniProt Q9UBC0). Description: ATG_HNF6_CIS: Attagene CIS-FACTORIAL HepG2 Assay for human Hepatocyte Nuclear Factor 6 (HNF6) (AID 2282952). The settings on record: HepG2 Attagene cis-factorial HNF6 reporter transcription; actives raise or lower the signal. The method, boiled down: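 Endogenous factor activity read in transiently transfected HepG2 via promoter-regulated reporter transcripts. RNA harvested 24 h post-dosing, reverse-transcribed, PCR-amplified, FAM-labelled, HpaI-digested and resolved by capillary electrophoresis; fitted in both directions against DMSO.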

Experiment [14] has as its target Heat shock factor protein 1 (Homo sapiens) (UniProt Q00613). Description: ATG_HSE_CIS: Attagene CIS-FACTORIAL HepG2 Assay for human Heat Shock Transcription Factor 1 (HSE) (AID 2282953). To be noted: HepG2 HSE cis-reporter, Attagene RNA transcription; actives raise or lower the signal. The method, boiled down: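 Endogenous transcription factor activity captured via cis-promoter reporter units transfected into HepG2; treatment lasted 24 h. Fluorescence intensity of reporter fragments analysed with bidirectional curve fitting, DMSO baseline.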

A short description of experiment [15]: ATG_MRE_CIS: Attagene CIS-FACTORIAL HepG2 Assay for human Metal Responsive Element (MRE) (AID 2282954). To be noted: HepG2 MRE cis-reporter transcription, Attagene multiplex; actives raise or lower the signal. The method, boiled down: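 Measured here is mRNA induction from an MRE cis-element reporter in HepG2 after 24 h, quantified by fluorescence of labelled RT-PCR products on capillary electrophoresis; gain- and loss-of-signal fits use DMSO as baseline.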

A short description of experiment [16]: ATG_PBREM_CIS: Attagene CIS-FACTORIAL HepG2 Assay for human Phenobarbital-responsive Enhancer Module (PBREM) (AID 2282955). The settings on record: HepG2 PBREM cis-reporter, Attagene multiplexed transcription; actives raise or lower the signal. A digest of the protocol:
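Measures endogenous factor action on a phenobarbital-responsive enhancer module. HepG2 transiently carrying cis reporters, 24 h treatment, mRNA read-out by RT-PCR plus capillary electrophoresis.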

Experiment [17] concerns the target Bile acid receptor (Homo sapiens) (UniProt Q96RI1). Briefly: ATG_IR1_CIS: Attagene CIS-FACTORIAL HepG2 Assay for human Nuclear Receptor Subfamily 1 Group H Member 4 (NR1H4), IR1 submotif (AID 2282946). To be noted: IR1 reporter transcription, actives raise or lower the signal. The method, boiled down:
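Fluorescence of capillary-separated, HpaI-digested RT-PCR reporter products gave IR1-element mRNA induction in HepG2 cells 24 h after dosing. Endogenous transcription factors drove the cis-regulated reporters; activity was fitted bidirectionally against DMSO.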

A short description of experiment [18]: ATG_M_32_CIS: Attagene CIS-FACTORIAL HepG2 Assay for M32 Transcription Factor (Internal Marker) (AID 2282949).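 Also: background control marker of the multiplexed CIS panel rather than a real target.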 The settings on record: HepG2 Attagene cis-factorial M32 reporter, mRNA; actives raise or lower the signal. The method, boiled down: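 HepG2 transfectants (cis-regulated reporter transcription units) dosed 24 h. Reporter mRNA by RT-PCR plus CE, analysed as gain or loss relative to DMSO.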

Experiment [19] is described as follows: ATG_GRE_CIS: Attagene CIS-FACTORIAL HepG2 Assay for human Glucocorticoid Response Elements (GRE) (AID 2282947). To be noted: HepG2 GRE cis-reporter, Attagene multiplex mRNA; actives raise or lower the signal. The method, boiled down: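 Fluorescence intensity of reporter-specific cDNA fragments, separated by capillary electrophoresis, provides the signal. Constructs carry cis-regulating promoters in transiently transfected HepG2 liver cells; 24 h incubation; fitting is bidirectional against DMSO.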

Heat shock factor protein 1 (Homo sapiens), sequence (Q00613 whole entry, looked up, the tested form may be a part): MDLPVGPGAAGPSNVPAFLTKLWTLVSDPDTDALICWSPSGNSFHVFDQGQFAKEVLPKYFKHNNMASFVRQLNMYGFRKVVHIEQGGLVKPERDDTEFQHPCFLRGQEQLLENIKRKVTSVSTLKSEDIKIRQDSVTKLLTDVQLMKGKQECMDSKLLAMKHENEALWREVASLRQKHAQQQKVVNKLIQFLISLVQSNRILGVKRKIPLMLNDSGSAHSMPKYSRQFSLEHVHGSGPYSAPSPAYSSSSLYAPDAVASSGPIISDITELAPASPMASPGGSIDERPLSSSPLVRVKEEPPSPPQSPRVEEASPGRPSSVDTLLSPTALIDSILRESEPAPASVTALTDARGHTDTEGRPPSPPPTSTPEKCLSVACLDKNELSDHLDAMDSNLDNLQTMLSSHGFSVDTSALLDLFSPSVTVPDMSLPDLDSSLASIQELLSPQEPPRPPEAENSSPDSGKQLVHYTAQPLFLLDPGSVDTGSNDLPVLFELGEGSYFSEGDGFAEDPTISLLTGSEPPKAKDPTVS
Hepatocyte nuclear factor 6 (Homo sapiens), sequence (Q9UBC0 whole entry, looked up): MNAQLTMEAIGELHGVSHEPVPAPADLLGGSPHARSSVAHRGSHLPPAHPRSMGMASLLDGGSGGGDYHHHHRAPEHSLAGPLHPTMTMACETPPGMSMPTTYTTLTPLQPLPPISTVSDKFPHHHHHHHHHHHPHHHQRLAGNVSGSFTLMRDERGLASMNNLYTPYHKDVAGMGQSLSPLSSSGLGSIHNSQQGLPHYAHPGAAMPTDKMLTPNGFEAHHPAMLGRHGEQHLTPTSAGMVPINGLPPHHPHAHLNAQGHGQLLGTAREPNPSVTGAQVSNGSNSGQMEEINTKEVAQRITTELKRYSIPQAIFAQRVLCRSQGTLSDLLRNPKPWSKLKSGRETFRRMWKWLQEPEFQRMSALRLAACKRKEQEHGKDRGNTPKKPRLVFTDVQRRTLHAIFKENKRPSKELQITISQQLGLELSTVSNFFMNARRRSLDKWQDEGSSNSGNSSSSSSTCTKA
Hypoxia-inducible factor 1-alpha (Homo sapiens), sequence (Q16665 whole entry, looked up): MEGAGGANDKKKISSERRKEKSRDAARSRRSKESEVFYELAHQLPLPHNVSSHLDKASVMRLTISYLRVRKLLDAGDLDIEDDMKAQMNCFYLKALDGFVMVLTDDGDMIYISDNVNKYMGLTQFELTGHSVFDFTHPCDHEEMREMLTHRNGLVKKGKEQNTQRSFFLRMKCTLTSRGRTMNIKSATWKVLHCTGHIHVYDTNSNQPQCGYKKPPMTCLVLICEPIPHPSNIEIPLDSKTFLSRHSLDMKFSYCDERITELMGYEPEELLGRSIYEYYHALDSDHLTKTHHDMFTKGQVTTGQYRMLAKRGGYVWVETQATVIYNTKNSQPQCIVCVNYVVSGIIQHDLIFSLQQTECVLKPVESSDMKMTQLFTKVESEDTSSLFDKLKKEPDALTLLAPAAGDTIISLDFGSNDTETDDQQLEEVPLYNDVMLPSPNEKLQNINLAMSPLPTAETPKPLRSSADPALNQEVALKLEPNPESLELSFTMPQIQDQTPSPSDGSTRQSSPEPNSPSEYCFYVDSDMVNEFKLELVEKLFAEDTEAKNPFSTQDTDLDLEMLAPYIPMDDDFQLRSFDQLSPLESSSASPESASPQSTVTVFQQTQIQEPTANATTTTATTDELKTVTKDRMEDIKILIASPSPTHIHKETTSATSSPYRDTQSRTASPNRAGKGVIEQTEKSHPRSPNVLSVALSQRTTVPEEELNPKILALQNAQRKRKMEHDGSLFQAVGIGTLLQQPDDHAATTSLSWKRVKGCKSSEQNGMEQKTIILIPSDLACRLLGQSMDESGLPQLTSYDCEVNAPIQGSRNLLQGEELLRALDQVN
Bile acid receptor (Homo sapiens), sequence (Q96RI1 whole entry, looked up): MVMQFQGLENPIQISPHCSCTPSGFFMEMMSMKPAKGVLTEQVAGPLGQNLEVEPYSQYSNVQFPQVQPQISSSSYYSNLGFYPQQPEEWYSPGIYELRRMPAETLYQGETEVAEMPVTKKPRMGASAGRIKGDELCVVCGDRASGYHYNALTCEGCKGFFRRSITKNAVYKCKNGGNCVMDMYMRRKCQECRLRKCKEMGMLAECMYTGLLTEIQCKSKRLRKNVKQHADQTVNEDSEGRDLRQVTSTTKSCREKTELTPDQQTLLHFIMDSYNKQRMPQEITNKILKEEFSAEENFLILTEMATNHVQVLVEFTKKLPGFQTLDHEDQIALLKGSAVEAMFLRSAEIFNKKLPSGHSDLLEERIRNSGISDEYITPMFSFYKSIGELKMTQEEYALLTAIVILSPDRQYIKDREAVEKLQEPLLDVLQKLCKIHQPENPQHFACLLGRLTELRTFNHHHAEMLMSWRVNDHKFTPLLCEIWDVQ
Hepatocyte nuclear factor 3-beta (Homo sapiens), sequence (Q9Y261 whole entry, looked up): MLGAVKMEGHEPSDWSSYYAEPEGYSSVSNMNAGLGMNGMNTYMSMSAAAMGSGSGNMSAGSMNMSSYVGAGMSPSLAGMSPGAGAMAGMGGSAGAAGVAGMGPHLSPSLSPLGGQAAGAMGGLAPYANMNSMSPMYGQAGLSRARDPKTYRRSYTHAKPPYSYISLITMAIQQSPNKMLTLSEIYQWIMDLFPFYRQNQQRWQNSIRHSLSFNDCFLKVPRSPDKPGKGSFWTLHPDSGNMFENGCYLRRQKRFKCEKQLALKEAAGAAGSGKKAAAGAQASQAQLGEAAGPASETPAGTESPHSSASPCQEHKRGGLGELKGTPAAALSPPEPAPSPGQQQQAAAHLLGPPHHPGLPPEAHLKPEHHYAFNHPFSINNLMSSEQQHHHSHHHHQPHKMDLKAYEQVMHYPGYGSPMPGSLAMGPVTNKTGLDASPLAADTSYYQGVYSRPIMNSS

Broadly, the AC50 is the concentration giving half of the maximal activity seen. Turning to `CCCC(=O)OCCC(C)CCC=C(C)C` (stereo not drawn), the outcome in experiment [1], in [2], in [3], in experiment [4], in experiment [5] and in [6] was inactive. Also, the call in experiment [7], in [8], in experiment [9], in [10], in experiment [11] and in [12] was inactive. The result in [14], in experiment [15] and in experiment [16] was inactive. In [13], the AC50 is 180 µM (active).

Turning to `C=CCOC(=O)CCC1CCCCC1`, the result in [1], in experiment [2], in [3], in [4], in experiment [5] and in [6] was inactive. Besides, the outcome in [7], in experiment [8], in [17], in [10], in [18] and in experiment [11] was inactive. The compound was classed as inactive in experiment [12], in experiment [13] and in [15].

Regarding `CCCCCNCCCCC`, the outcome in experiment [1], in experiment [2], in [3], in experiment [4], in [5] and in experiment [6] was inactive. Moreover, the call in experiment [7], in experiment [8], in experiment [9], in experiment [10], in [11] and in experiment [12] was inactive. The result in [13], in experiment [14], in [15] and in [16] was inactive.

As for `CC(=O)C(C)=O`, the result in [1], in [2], in experiment [3], in [4], in [5] and in experiment [6] was inactive. Also, the result in [7], in experiment [9], in [19], in experiment [10], in experiment [18] and in [11] was inactive. Besides, the outcome in [13], in experiment [14] and in experiment [15] was inactive. The half-maximal activity concentration (AC50) in [17] is 28.8 µM (active).

Take `CCCCCCC#CC(=O)OC`: the outcome in experiment [1], in experiment [2], in experiment [3], in experiment [4], in [5] and in [6] was inactive. Also, the result in experiment [7], in [10], in experiment [18], in [11], in experiment [13] and in experiment [14] was inactive. In experiment [15], the compound was called inactive.

Regarding `COCCCOc1ccnc(CS(=O)c2nc3ccccc3[nH]2)c1C` (stereo not drawn), the outcome in [1], in experiment [2], in experiment [3], in [4], in experiment [6] and in [7] was inactive. Further, the result in experiment [8], in [9], in experiment [19], in [10], in experiment [18] and in experiment [11] was inactive. For the same compound, the outcome in experiment [12] and in [13] was inactive. In addition, the AC50 in [14] was 152 µM (active); in [15] it was 106 µM (active).

For `CC(C#N)(CCC(=O)O)N=NC(C)(C#N)CCC(=O)O` (stereo not drawn), the outcome in [1], in experiment [2], in experiment [3], in experiment [4], in experiment [5] and in [6] was inactive. The compound was classed as inactive in experiment [7], in [9], in experiment [17], in experiment [19], in experiment [10] and in [18]. The compound was classed as inactive in experiment [11], in experiment [12], in [13], in [14], in experiment [15] and in [16].

As to `OCCOc1cccc(OCCO)c1`, the outcome in experiment [1], in experiment [2], in [3], in experiment [4], in experiment [5] and in experiment [6] was inactive. Besides, the call in [7], in experiment [8], in [9], in experiment [10], in [18] and in experiment [11] was inactive. For the same compound, the outcome in experiment [13], in experiment [15] and in experiment [16] was inactive.

As for `CC(=O)OCc1ccc2c(c1)OCO2`, the outcome in experiment [1], in experiment [2], in [3], in experiment [4], in [5] and in experiment [6] was inactive. Besides, the compound was called inactive in [7], in experiment [8], in experiment [17], in experiment [19], in experiment [10] and in experiment [18]. In addition, the compound was classed as inactive in experiment [11], in experiment [12], in [13], in experiment [14], in experiment [15] and in [16].
